In the library only some 19% were active in any assay of this set; here they are far more common.
DT40 TDP1 no CPT: qHTS for Inhibitors of human tyrosyl-DNA phosphodiesterase 1 (TDP1): qHTS in cells in absence of CPT | Potency, µM (top dose mostly 46.2 µM), for the others: at the highest dose activity change, negative = growth inhibition, hits mostly inhibitors | 420,000 compounds, 15% hits | DT40 Tdp1-/- hTDP1 cells, no CPT, ATP luminescence, 48 h; further: nearly all actives have a fitted effect of over 55% in size
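Chicken DT40 Tdp1-/- cells stably complemented with human TDP1 were seeded at 400 cells/well with DMSO in place of 20 nM camptothecin. After compound pinning, cells grew at least 48 hr at 37 °C; viability read by CellTiter-Glo luminescence.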
KB-3-1 tox: KB-3-1 parental cell cytotoxicity. KB-3-1 viability, CellTiter-Glo ATP luminescence, 72 h. Potency, µM (titrated, usually from 46.1 µM), usual class: cytotoxic. 400,000 compounds, 1.4% hits. AID 1347075; further: nearly all actives have a fitted effect of over 60% in size
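Luminescent ATP read-out (CellTiter-Glo) measures survival of drug-naive KB-3-1 cells after 72 h compound exposure at 37 °C. Titration series was screened from lowest to highest concentration, with DMSO vehicle plates as background controls.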
KB-V1 MDR tox: kills drug-selected multidrug resistant KB-V1 cells | 400,000 compounds, 3.4% hits | Potency, µM (highest dose often 46.1 µM), usual class: cytotoxic | KB-V1 MDR cells viability, CellTiter-Glo, 72 h; further: nearly all actives have a fitted effect of over 60% in size
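qHTS viability screen in drug-selected KB-V1 MDR cells: 72 h compound treatment at 37 degrees C, ATP luminescence end point.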
TDP1 cell CPT: DT40-hTDP1 cell growth loss with CPT | chicken DT40 Tdp1-/-;hTDP1 cells + 20 nM CPT, ATP luminescence, 48 h | Potency, µM (highest dose often 46.2 µM), for inactives: top-dose activity change, negative = growth inhibition, usual class: inhibitors | 420,000 compounds, 12% hits; further: nearly all actives have a fitted effect of over 55% in size
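Chicken DT40 Tdp1-/- cells stably complemented with human TDP1 were seeded at 400 cells/well in medium containing 20 nM camptothecin, exposed to pin-transferred compounds, and grown at 37 °C for at least 48 hr. Viability was read as ATP luminescence.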
HT1080NT lethal: kills 2HG-producing HT-1080-NT fibrosarcoma cells. HT-1080-NT fibrosarcoma viability, CellTiter-Glo ATP luminescence, 48 h. Potency, µM (titrated, usually from 46.1 µM), without a hit: at the top dose activity, negative = less viability, actives largely listed as cytotoxic. 360,000 compounds, 1.6% hits;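 further: NT is the 2HG producing partner of a matched IDH1 knockdown line; 0% = DMSO-treated cells and -100% = media-only wells without cells; nearly all actives have a fitted effect of over 55% in size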
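A 48-hour cytotoxicity screen used HT-1080-NT cells plated 2 hours before compound delivery. ATP-based CellTiter-Glo luminescence measured viability, normalized to DMSO and no-cell controls.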
HT1080 IDH1KD tx: HT-1080 IDH1 knockdown cell toxicity (counter line) | HT-1080 IDH1 knockdown viability, ATP luminescence, 48 h | Potency, µM (doses to about 46.1 µM), without a hit: top-dose activity, negative = toxicity, hits mostly cytotoxic | 360,000 compounds, 2% hits | AID 686971;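 further: 0% = DMSO wells and -100% = cell-free medium wells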
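Using the IDH1-knockdown HT-1080 line run in the same batch and compound series as the NT line, viability after 48 h at 37 °C was determined by CellTiter-Glo luminescence and expressed as % activity.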
The depositor's hits bear a star; i = inactive; ? = inconclusive; nt = no result given. The call rests on the fitted dose curve; in most records, active means well fitted curve in the direction sought with a large enough effect; inconclusive means small, poorly fitted or top-dose-only effect, or another doubt; inactive means no such curve, though single readings can be large; an effect the other way counts as inactive or inconclusive. Unless noted, on the % scale 0 is the no-effect control and ±100 the full control effect; potency means the concentration at half of the fitted maximal effect.

SMILES	DT40 TDP1 no CPT	KB-3-1 tox	KB-V1 MDR tox	TDP1 cell CPT	HT1080NT lethal	HT1080 IDH1KD tx
Cc1cc(C(=O)COC(=O)c2ccc(NC(=O)CC#N)cc2)c(C)n1CC(F)(F)F	-28.3%	i	i	-5.0%	-2.3%	-0.4%
Cc1c(NC(=O)c2cnn3c2NC(c2ccccc2)CC3C(F)(F)F)c(=O)n(-c2ccccc2)n1C (stereo unspecified)	-9.7%	i	i	-21.5%	-2.9%	-19.2%
COc1ccc(CN2C(=O)c3ccccc3C2C(=O)NC2CCC(C)CC2)c(OC)c1 (stereo unspecified)	-0.9%	i	?	-29.4%	-4.3%	5.1%
COc1nc(OC)nc(N2CCC(C(=O)NC3CCCCCC3)CC2)n1	-28.4%	i	10.3µM*	?	-1.4%	0.7%
O=[N+]([O-])c1ccc(Cl)cc1C=NNc1ccccn1	-10.3%	i	i	-5.4%	11.3%	?
CCc1ccc(Oc2c(C(F)(F)F)oc3c(CN4CCN(CC)CC4)c(O)ccc3c2=O)cc1	?	i	i	?	nt	nt
CCCc1c(C)c2cc(C)ccc2[nH]c1=O	-12.8%	?	4.11µM*	-9.9%	3.2%	-0.3%
CC(C)CSc1nc(N2CCOCC2)c2c(c1C#N)CC(C)(C)SC2	?	i	i	?	-4.3%	-2.4%
Cc1nc(Nc2nc(CSc3nc4ccccc4[nH]3)cc(=O)[nH]2)nc2ccccc12	6.51µM*	?	i	4.11µM*	4.11µM*	4.61µM*
CC(=O)N1CCC[C@@]2(CCN(C(=O)Nc3cccc(C#N)c3)C2)C1	20.7%	nt	nt	1.3%	nt	nt
COc1cc(OC)cc(C(=O)Nc2ccc3nc(N4CCCCC4)cc(C)c3c2)c1	16.4µM*	i	i	14.6µM*	nt	nt
C/C(=N\NC(=O)c1cc(-c2ccc(C)s2)nc2ccccc12)c1cccnc1	?	i	?	11.6µM*	-24.2%	?
CCOc1cc(S(=O)(=O)NCc2ccccc2)c(OCC)cc1-n1cnnn1	-10.4%	i	i	-5.2%	-0.3%	-5.7%
CCC(C(=O)N1CCN(c2cc(Cl)ccc2C)CC1)n1nc(C)n2c(cc3occc32)c1=O (stereo unspecified)	14.6µM*	10.3µM*	10.3µM*	?	nt	nt
CCOc1cc(N(CC)CC)ccc1/C=C(/C#N)c1nc2ccccc2[nH]1	10.3µM*	?	?	16.4µM*	-24.9%	?
CC(C)NC(=O)N1Cc2cc(C(=O)NC3CCC3)nc(-c3cccc(-c4cncnc4)c3)c2[C@H]1CCO	-28.6%	i	i	-23.6%	-0.2%	3.5%
Cc1ccc(/C=C(\C#N)C(=O)NCC2CCCO2)o1 (stereo unspecified)	0.5%	?	i	0.7%	?	?
CCOC(=O)Cn1c(=O)oc2cc(S(=O)(=O)NCc3ccc(F)cc3)ccc21	-24.5%	i	?	-4.5%	nt	nt
COc1ccc2c(Cl)c(C(=O)NN)sc2c1	-11.0%	i	?	-7.8%	?	0.0%
Cc1ccc2c(CN3CCN(C(=O)c4ccc(Br)cc4)CC3)cc(=O)oc2c1	?	nt	nt	20.6µM*	nt	nt
C[C@@]12C(=O)Nc3ccc(Br)cc3C(=O)N1[C@H]1c3cc(Br)ccc3OC[C@@H]1[C@@H]2c1ccccc1	14.6µM*	i	i	18.4µM*	?	-17.9%
CCC(C)NC(=O)C1c2ccccc2C(=O)N1Cc1cc(OC)ccc1OC (stereo unspecified)	-15.9%	i	7.31µM*	-11.8%	9.2%	11.4%
Cc1cc(F)ccc1-c1cc(C(=O)NCc2ccco2)[nH]n1	-10.2%	i	i	-2.5%	4.8%	0.7%
COc1cccc(NC(=O)CC2SC(=Nc3ccccc3)NC2=O)c1 (stereo unspecified)	?	i	16.4µM*	?	2.7%	2.2%
Cc1cccc(-n2cc(-c3ccccc3)c3c(NC4CCCC4)ncnc32)c1	16.4µM*	nt	nt	?	nt	nt
COc1ccc(Nc2ccc(S(=O)(=O)N3CCCCC3)cc2[N+](=O)[O-])cc1OC	20.6µM*	?	i	?	-4.1%	-4.0%
Cc1ccc(S(=O)(=O)NN2C(=O)/C(=C\c3ccc(Cl)cc3)SC2=S)cc1	-9.3%	i	i	8.5%	0.2%	19.1%

Assay outcomes from PubChem BioAssay.
